The text below walks through data of PubChem BioAssay (NCATS).

Records with an inconclusive call do not appear. Calls of active or inactive are those of the source. Calls follow the shape of the dose curve; as a rule, active = well fitted inhibition curve with a large enough effect; inconclusive = small, poorly fitted or top-dose-only effect; inactive = flat fitted curve, though single readings scatter.

Holding throughout (assay): qHTS profiling for inhibitors of Plasmodium falciparum proliferation (AID 504749); also: nearly all actives have a fitted effect of over 60% in size
Settings in all cases: P. falciparum in erythrocytes, SYBR Green DNA, 72 h; series mostly up to 28.7 µM

One assay concerns CP185. The method in brief:
(§1)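 Infected RBCs, 0.3% parasitemia/2.5% Hct final; cpd 72 h, 37 C, 5% CO2; lysis buffer with saponin/triton/SYBR Green I, o/n RT dark; FI 485/535; norm. to artemisinin (0.29 uM) and DMSO.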

The test system of a further assay is CP191. A digest of the protocol: as §1
The next assay deals with CP192. A digest of the protocol: as §1
The subject of the next assay is CP194. A digest of the protocol: as §1
For another assay, the system named is CP201. The method in brief: as §1
The subject of the next assay is CP203. A digest of the protocol:
as §1

A further assay relates to CP211. The method in brief: as §1
For a further assay, the system named is CP215. The method in brief: as §1
A further assay deals with CP217. A digest of the protocol: as §1
The test system of the next assay is CP237. A digest of the protocol:
as §1

The subject of another assay is CP238. A digest of the protocol: as §1
In the next assay the test system is CP247. A digest of the protocol: as §1
A further assay has as its system CP250. The method in brief: as §1
The next assay deals with CP252. A digest of the protocol: as §1
The next assay deals with CP256. A digest of the protocol: as §1
For another assay, the system named is CP260. A digest of the protocol:
as §1

In the next assay the test system is CP262. A digest of the protocol: as §1
For a further assay, the system named is CP265. The method in brief:
as §1

A further assay deals with CP266. The method in brief: as §1
The test system of another assay is CP268. A digest of the protocol:
as §1
Potency is read from the fitted curve at half-maximal effect.

As for `NCC1(CC(=O)O)CCCCC1`, the Potency entry with CP185, with CP191, in the assay on CP192, in the assay on CP194, in the assay on CP201 and in the assay on CP203 was “inactive” in each case. For the same compound, the Potency result with CP211, in the assay with CP215, in the assay with CP217, in the assay with CP237, with CP238 and in the assay on CP247 was “inactive” in each case. Besides, the Potency entry in the assay on CP250, in the assay on CP252, in the assay on CP256, in the assay on CP260, in the assay with CP262 and in the assay with CP265 was “inactive” throughout. Further, the Potency result in the assay with CP266 and in the assay with CP268 was “inactive” each time.

`Cn1c(CCCC(=O)O)nc2cc(N(CCCl)CCCl)ccc21`: the Potency result in the assay with CP185, in the assay on CP191, with CP192, in the assay on CP194, in the assay with CP201 and in the assay on CP211 was “inactive” in each case. Further, the Potency result in the assay with CP215, in the assay with CP217, with CP237, with CP238, in the assay with CP247 and in the assay with CP250 was “inactive” throughout. The Potency entry in the assay with CP252, in the assay on CP256, with CP260, with CP262, in the assay with CP265 and with CP266 was “inactive” each time. Besides, the Potency result in the assay on CP268 is “inactive”.

Turning to `CCOP(=S)(OCC)Oc1cc(C)nc(C(C)C)n1`, the Potency entry with CP185, with CP191, in the assay on CP192, with CP194, with CP201 and in the assay on CP211 was “inactive” throughout. Also, the Potency entry in the assay on CP215, in the assay on CP217, in the assay on CP237, in the assay with CP238, in the assay on CP247 and with CP250 was “inactive” throughout. Also, the Potency entry in the assay on CP252, in the assay on CP256, in the assay on CP260, in the assay with CP262, in the assay with CP265 and in the assay on CP266 was “inactive” in each case. In addition, the Potency result in the assay with CP268 is “inactive”.

Consider `NN=C(N)N`, for which the Potency result with CP185, in the assay with CP191, with CP192, in the assay with CP194, in the assay with CP201 and in the assay with CP211 was “inactive” each time. In addition, the Potency result with CP215, in the assay with CP217, in the assay on CP237, in the assay on CP238, in the assay on CP247 and in the assay with CP250 was “inactive” throughout. Moreover, the Potency result in the assay with CP252, in the assay with CP256, in the assay on CP260, with CP262, with CP265 and in the assay with CP266 was “inactive” in each case. Further, the Potency result in the assay on CP268 is “inactive”.

On to `O=C(NC(O)C(Cl)(Cl)Cl)NC(O)C(Cl)(Cl)Cl` (centres undefined), for which the Potency result with CP185, in the assay with CP191, in the assay on CP192, in the assay with CP194, in the assay with CP201 and in the assay on CP211 was “inactive” throughout. For the same compound, the Potency entry in the assay on CP215, in the assay with CP217, with CP237, in the assay on CP238, in the assay with CP247 and with CP250 was “inactive” in each case. For the same compound, the Potency entry in the assay on CP252, with CP256, in the assay with CP260, in the assay with CP262, in the assay on CP265 and in the assay on CP266 was “inactive” each time. Also, the Potency result in the assay on CP268 is “inactive”.

Take `O=C(O)c1ccc2[nH]cc(CCCCN3CC=C(c4ccccc4)CC3)c2c1`: the Potency entry in the assay with CP185, with CP191, with CP192, in the assay on CP194, in the assay on CP201 and in the assay with CP211 was “inactive” in each case. The Potency result in the assay on CP215, in the assay with CP217, in the assay on CP237, in the assay with CP238, with CP250 and with CP252 was “inactive” throughout. Moreover, the Potency entry in the assay with CP256, in the assay on CP260, with CP262, in the assay with CP265, in the assay on CP266 and in the assay with CP268 was “inactive” each time.

As to `CC1NCCOC1c1ccccc1` (centres undefined), the Potency entry in the assay on CP185, in the assay on CP191, in the assay on CP192, in the assay with CP194, in the assay on CP201 and with CP211 was “inactive” throughout. The Potency result in the assay on CP215, in the assay with CP217, in the assay with CP238, with CP247, with CP250 and in the assay on CP252 was “inactive” in each case. Also, the Potency result with CP256, with CP260, with CP262, in the assay on CP265, in the assay with CP266 and in the assay on CP268 was “inactive” throughout.

For the compound `CCCN1CCC[C@@H]2Cc3[nH]ncc3C[C@H]21`, the Potency result in the assay on CP192, in the assay on CP194, in the assay on CP201, with CP211, in the assay with CP215 and in the assay with CP262 was “inactive” each time. Besides, the Potency result in the assay with CP266 and with CP268 was “inactive” each time.

As to `C=C1CC[C@@]2(O)[C@H]3Cc4ccc(O)c5c4[C@@]2(CCN3CC2CC2)[C@H]1O5`, the Potency result with CP185, in the assay with CP192, in the assay with CP194, in the assay on CP201, with CP211 and in the assay on CP215 was “inactive” in each case. In addition, the Potency entry with CP217, in the assay on CP238, in the assay with CP247, with CP250, with CP252 and in the assay with CP256 was “inactive” throughout. The Potency result with CP262, in the assay on CP265, with CP266 and in the assay on CP268 was “inactive” throughout.

As for `c1ccc2c(c1)Nc1ccccc1S2`, the Potency with CP191 is 7.94 µM (active); in the assay with CP247, 10 µM (active); in the assay on CP250, 4.47 µM (active); in the assay with CP260 it was 10 µM (active). Further, the Potency result in the assay on CP201, in the assay on CP238, in the assay with CP265 and in the assay with CP266 was “inactive” throughout.

As to `Cc1ccc(S(=O)(=O)N[C@@H](CCCCN)C(=O)CCl)cc1`, the Potency is 8.91 µM (active) in the assay with CP191, 5.62 µM (active) with CP247, 7.94 µM (active) in the assay with CP250 and 7.94 µM (active) in the assay on CP256. The Potency result with CP192, with CP201, with CP211, in the assay on CP215, with CP266 and in the assay on CP268 was “inactive” in each case.

As to `Oc1cc(Cl)ccc1Oc1ccc(Cl)cc1Cl`, the Potency is 11.2 µM (active) with CP191; 12 µM (active) in the assay on CP192; 13.5 µM (active) in the assay with CP194; 13.5 µM (active) in the assay with CP215; 7.94 µM (active) with CP217; 7.08 µM (active) in the assay with CP237. Further, the Potency in the assay with CP238 is 10 µM (active); with CP252, 7.94 µM (active); in the assay with CP260, 11.2 µM (active). For the same compound, the Potency entry in the assay on CP266 is “inactive”.

In the case of `CCN(C(C)=O)c1cccc(-c2ccnc3c(C#N)cnn23)c1`, the Potency result in the assay on CP185, in the assay with CP191, with CP194, with CP201, with CP203 and in the assay with CP211 was “inactive” each time. Further, the Potency entry with CP215, in the assay with CP217, in the assay with CP237, with CP238, in the assay with CP247 and in the assay on CP250 was “inactive” throughout. Also, the Potency result with CP252, with CP256, in the assay with CP260, in the assay on CP262, in the assay with CP265 and in the assay with CP266 was “inactive” throughout. Further, in the assay on CP268, the Potency result was “inactive”.

Turning to `O=c1[nH]c2ccccc2n1CCCN1CCC(n2c(=O)[nH]c3cc(Cl)ccc32)CC1`, the Potency in the assay with CP191 was 3.98 µM (active); with CP237 it was 7.94 µM (active); in the assay with CP260 it was 11.2 µM (active). The Potency entry in the assay on CP201, in the assay on CP262 and with CP266 was “inactive” throughout.

For the compound `CC(CCc1ccccc1)NC(C)C(O)c1ccc(O)cc1` (centres undefined), the Potency entry in the assay on CP185, with CP191, with CP192, with CP217, in the assay on CP250 and in the assay on CP252 was “inactive” each time. Besides, the Potency result with CP256, in the assay on CP262 and with CP266 was “inactive” in each case. For the same compound, the Potency in the assay with CP237 is 5.62 µM (active).

Consider `Clc1cccc(N2CCNCC2)c1`, for which the Potency result in the assay on CP185, in the assay on CP191, with CP192, in the assay with CP201, in the assay on CP215 and in the assay with CP217 was “inactive” each time. Moreover, the Potency result with CP238, in the assay on CP247, with CP250, with CP252, with CP256 and in the assay on CP260 was “inactive” in each case. Also, the Potency result with CP262, with CP265, in the assay on CP266 and in the assay with CP268 was “inactive” throughout.

`CC[N+](CC)(CC)CC`: the Potency entry with CP185, with CP191, in the assay on CP192, in the assay with CP194, in the assay on CP201 and in the assay with CP211 was “inactive” each time. In addition, the Potency result with CP217, with CP237, in the assay with CP238, in the assay on CP247, in the assay on CP250 and in the assay on CP252 was “inactive” each time. Besides, the Potency result with CP256, with CP260, in the assay on CP262, in the assay with CP265, with CP266 and in the assay with CP268 was “inactive” throughout.

As for `Cc1cccc(C)c1NC1=NCCCS1`, the Potency result with CP191, in the assay on CP192, with CP247, in the assay with CP250 and in the assay on CP266 was “inactive” in each case. In the assay on CP237, the Potency was 7.08 µM (active).
